The structures appear in SMILES notation. The source made the active and inactive calls. The call rests on the fitted dose curve; in most records, active means well fitted curve in the direction sought with a large enough effect in the repeat runs; inconclusive means weak or mixed curves; inactive means flat fitted curve, though single readings scatter.

The nature of this experiment: qHTS assay to test for compound auto fluorescence at 590 nm (red) in HEK293 cell free culture (AID 720683). As to conditions: cell-free medium autofluorescence, Ex540/Em590 red; series mostly up to 91.3 µM. An excerpt: U.S. Tox21 Program National Center for Advancing Translational Sciences [NCATS] NIH Chemical Genomics Center [NCGC] U.S. Environmental Protection Agency [EPA] National Institutes of Environmental Health Sciences [NIEHS] National Toxicology Program [NTP] U.S. Food and Drug Administration [FDA] Tox21 Assay Overview: Compound auto fluorescence often interferes with screening of the compound library against various biological targets and signaling pathways. Some of these compounds may have fluorophoric properties. Such properties may interfere with the assay outputs resulting in false positives and/or negatives. To decrease such complications and ensure the compound activities are relevant in terms of biological response, the Tox21 10K compound library was screened for auto fluorescence. From the fluorophores used as reporter signals in our screening assays, the auto fluorescence equivalencies of compounds against three fluorophores have been evaluated: Triamterene, Fluorescein and Rose Bengal sodium for blue, green and red fluorescence, respectively. The fluorescence intensities were measured using Excitation/Emission wavelengths at 405/460nm, 485/535nm and 540/590nm for blue, green and red labels, respectively. This assay includes the red fluorescence data.
Tox21 Assay Protocol Summary: 5 uL of culture medium (DMEM containing 10% FBS) per well was dispensed into black wall/clear bottom 1536-well plates using a Multidrop Combi Dispenser (ThermoFisher Scientific, Waltham, MA). After 23 nL compound or DMSO vehicle was transferred into assay plate by a pintool work station (Kalypsys, San Diego, CA), fluorescence intensities in the assay plates were measured by an Envision (PerkinElmer, Shelton, CT) plate reader using three labels for measuring blue, green and red fluorescence at […] 460, 535 and 590nm respectively.
Consider `CNC(=O)O/N=C/C(C)(C)SC`, for which the call was inactive.
In the case of `C=CCN=C=S` it was “inactive”; in that of `Cc1ccc(N)cc1`, “inactive”.
Turning to `Cc1cccc(N)c1C`, the compound was called inactive.
To `CCOP(=S)(OCC)Oc1cc(C)nc(C(C)C)n1` belongs “inactive”; to `C=CC(=O)OCC(CC)CCCC` (stereo not given), “inactive”; to `CC(C)c1cccc(C(C)C)c1O`, “inactive”.
In the case of `Cc1ccccc1N` it was “inactive”.
In the case of `CN(C)CCC#N` it was “inactive”; in that of `C[C@H]1C(=O)O[C@@H]2CCN3CC=C(COC(=O)[C@](C)(O)[C@]1(C)O)[C@H]23`, “inactive”.
For the compound `O=C(O)c1cc(Oc2ccc(C(F)(F)F)cc2Cl)ccc1[N+](=O)[O-]`, the result was inactive.
In the case of `C=C(C)C(=O)OCC(CC)CCCC` (stereo not given) it was “inactive”.
In the case of `COc1nc(NC(C)C)nc(NC(C)C)n1` it was “inactive”; in that of `C=CC#N`, “inactive”.
With `COP(=S)(OC)SCN1C(=O)c2ccccc2C1=O`, the compound was called inactive.
In the case of `O=[N+]([O-])c1cc([As](=O)(O)O)ccc1O` it was “inactive”; in that of `Nc1ncc([N+](=O)[O-])s1`, “inactive”.
To `OCC(O)CCl` (stereo not given) belongs “inactive”; to `CCCCCCCCCCCCCCCCCC(=O)O`, “inactive”; to `CC(C)CCCCCCOC(=O)c1ccccc1C(=O)OCCCCCCC(C)C`, “inactive”.
In the case of `CNc1cnn(-c2cccc(C(F)(F)F)c2)c(=O)c1Cl` it was “inactive”; in that of `CCNc1nc(Cl)nc(NC(C)C)n1`, “inactive”.
Consider `Nc1ccc(N)cc1`, for which the compound was called inactive.
`COC(=O)Nc1cccc(OC(=O)Nc2cccc(C)c2)c1`: the result was inactive.
Consider `OCCCCO`, for which the compound was classed as inactive.
To `O=C(O)Cc1ccccc1` belongs “inactive”; to `CCCCC(CC)C(=O)Cl` (stereo not given), “inactive”.
To `CC12CC1(C)C(=O)N(c1cc(Cl)cc(Cl)c1)C2=O` (stereo not given) belongs “inactive”; to `CN(C)C(=O)Nc1cccc(C(F)(F)F)c1`, “inactive”.
In the case of `O=C(O)C(Br)Br` it was “inactive”; in that of `Clc1cnc(Oc2ccc(Oc3ncc(Cl)cc3Cl)cc2)c(Cl)c1`, “inactive”.
Turning to `CN(C)C(=O)C(c1ccccc1)c1ccccc1`, the call was inactive.
To `O=P1(NCCCl)OCCCN1CCCl` (stereo not given) belongs “inactive”.
In the case of `COc1cc(-c2ccc(N)c(OC)c2)ccc1N` it was “inactive”.
Consider `CNC(=O)O/N=C/C(C)(C)S(C)=O` (stereo not given), for which the call was inactive.
To `CCOC(=O)CC(SP(=O)(OC)OC)C(=O)OCC` (stereo not given) belongs “inactive”; to `O=[N+]([O-])c1ccc(Cl)c(Cl)c1`, “inactive”; to `OC[C@@H](O)[C@H]1O[C@@H]2O[C@H](C(Cl)(Cl)Cl)O[C@@H]2[C@H]1O`, “inactive”.
`OCc1ccco1`: the compound was called inactive.
In the case of `O=C(O)COc1ccccc1` it was “inactive”.
